Bioassay records from PubChem.
VACV Venus inh = inhibitors of vaccinia virus (Venus reporter); 0.46% of 330,000 active; AID 720580; Vaccinia virus Venus reporter expression, fluorescence; Potency, µM (series often up to 36.5 µM), for the others: at the top dose activity change, negative = inhibition, most hits filed as inhibitors; calls by dose curve; tested in A549 cells; also: potency is read from the fitted curve at half-maximal effect; % is scaled to controls: 0 for no effect and ±100 for the full control effect; nearly all actives have a fitted effect of over 30% in size
Lassa entry inh = inhibitors of Lassa virus binding or cell entry; AID 540256; Lassa virus pseudotype entry inhibition, cell reporter; Potency, µM (doses to about 37.9 µM), for inactives: top-dose activity change, negative = inhibition, usual class: inhibitors; 1.2% of 300,000 active; calls by dose curve; tested in HEK293 cells; also: potency is read from the fitted curve at half-maximal effect; % is scaled to controls: 0 for no effect and ±100 for the full control effect; nearly all actives have a fitted effect of over 50% in size
Shiga inhibitor = Shiga toxin inhibition; Vero cells, Shiga toxin protein synthesis inhibition reporter; inhibition, % at 38.7 µM; 9.2% of 290,000 active; in the data active = inhibition mostly above about 28%, no sharp cut-off; inactive = mostly below about 43%; also: 0% is about no effect
VACV mCherry inh = inhibitors of vaccinia virus infection (mCherry reporter signal); Vaccinia virus mCherry reporter infection, fluorescence; Potency, µM (doses to about 36.5 µM), for inactives: at the highest dose activity change, negative = inhibition, hits mostly inhibitors; 0.63% of 310,000 active; calls by dose curve; tested in A549 cells; also: potency is read from the fitted curve at half-maximal effect; % is scaled to controls: 0 for no effect and ±100 for the full control effect; nearly all actives have a fitted effect of over 35% in size
Marburg entry inh = blocks Marburg virus binding to or entry into cells | Marburg virus pseudotyped entry inhibition, cell reporter | Potency, µM (top dose mostly 37.8 µM), inactives show at the top dose activity change, negative = inhibition, actives largely listed as inhibitors | 1.8% of 300,000 active; calls by dose curve; tested in HEK293 cells; also: potency is read from the fitted curve at half-maximal effect; % is scaled to controls: 0 for no effect and ±100 for the full control effect
CHX counter = counter-screen hit for Shiga toxin inhibitors, cycloheximide. max response, %. cell reporter, cycloheximide protein synthesis inhibition counterscreen. 12% of 300,000 active. AID 2314; in the data active = max response mostly above about 13%, no sharp cut-off; inactive = mostly below about 14%; also: read at 38.3 µM for the half of the compounds with a filed dose; 0% is about no effect
An asterisk follows results filed as active; [ ] = dose if it differs, or a comment. Many of the other results were omitted from the sample, so hits are more common in it than they were.

What do the screens show for `CC(C)CCNC(=O)C(=O)Nc1c2c(nn1-c1ccccc1)CS(=O)(=O)C2`?
VACV Venus inh: -9%; Lassa entry inh: inconclusive; VACV mCherry inh: -13%

How did Cc1ccc(S(=O)(=O)N2CCCCC2)cc1NC(=O)c1ccc2c(c1)OCO2 do in these assays?
VACV Venus inh: -12%; Lassa entry inh: -10%; Shiga inhibitor: -6; VACV mCherry inh: -16%; Marburg entry inh: -26%; CHX counter: -2

Results for CC(C)(C)C(=O)NC(=S)Nc1ccc(C(F)(F)F)cc1 ?
Shiga inhibitor: 61*; CHX counter: 43*

How did CC(NC(=O)C(=O)NCCc1c[nH]c2ccccc12)c1ccccc1 (centres undefined) do in these assays?
Shiga inhibitor: 3; CHX counter: 4

How did C=CCN1C(=O)C2(OCCCO2)c2cc(C)ccc21 do in these assays?
VACV Venus inh: -5%; Lassa entry inh: 20%; Shiga inhibitor: -4; VACV mCherry inh: -8%; Marburg entry inh: inconclusive; CHX counter: -2

What do the screens show for `O=C(NC(=S)Nc1ccccc1)C1CCCCC1`?
Shiga inhibitor: -14; CHX counter: -1

How did COc1cc2sc(NC(=O)c3ccco3)nc2cc1Cl do in these assays?
Shiga inhibitor: 102*; CHX counter: 45*

Results for CC(=O)c1cccc(OCc2cc(C(=O)N3C[C@@H](C)O[C@@H](C)C3)no2)c1 ?
VACV Venus inh: -12%; Lassa entry inh: inconclusive; Shiga inhibitor: 75*; VACV mCherry inh: -1%; Marburg entry inh: inconclusive; CHX counter: 41*

How did O=C(N/N=C/C1CC=CCC1)c1cc2ccccc2cc1O (centres undefined) do in these assays?
VACV Venus inh: -2%; Lassa entry inh: 10%; Shiga inhibitor: 39; VACV mCherry inh: -7%; Marburg entry inh: -27%; CHX counter: 13*

Results for COc1ccccc1N1C(=O)N(C(C)=O)C2C1Nc1ccccc1N2C (centres undefined) ?
VACV Venus inh: 9%; Lassa entry inh: inconclusive; Shiga inhibitor: 12; VACV mCherry inh: inconclusive; Marburg entry inh: 12µM*; CHX counter: 1

What do the screens show for `CC(C)=C(NC(=O)c1ccccc1)C(=O)N/N=C/c1ccc(O)cc1`?
VACV Venus inh: -9%; Lassa entry inh: 4%; Shiga inhibitor: -2; VACV mCherry inh: -11%; Marburg entry inh: inconclusive; CHX counter: 31*

Results for CCCCOc1cccc(/C=C(\C#N)C(=O)NC2CC2)c1 ?
VACV Venus inh: -1%; Lassa entry inh: -8%[46.1 µM]; Shiga inhibitor: 5; VACV mCherry inh: -14%; Marburg entry inh: inconclusive; CHX counter: 8

What do the screens show for `CC1=CC(C)(C)Nc2ccc(OC(=O)c3ccco3)cc21`?
VACV Venus inh: 85%; Lassa entry inh: inconclusive; Shiga inhibitor: 38; VACV mCherry inh: -13%; Marburg entry inh: inconclusive; CHX counter: 17*

How did CC(C)[C@H](N)C(=O)N[C@H]1CCC2C3CC=C4C[C@@H](O)CC[C@]4(C)C3CC[C@@]21C (some centres undefined) do in these assays?
VACV Venus inh: 13µM*; VACV mCherry inh: inconclusive

How did O=C(N/N=C/c1cccc(Oc2ccccc2)c1)c1cccc(Br)c1 do in these assays?
VACV Venus inh: -19%; Lassa entry inh: inconclusive; Shiga inhibitor: 61; VACV mCherry inh: -1%; Marburg entry inh: inconclusive; CHX counter: 23

Results for O=C(CNC(=O)c1ccccc1F)OCc1csc(-c2ccccc2)n1 ?
VACV Venus inh: -8%; Lassa entry inh: 6%; Shiga inhibitor: 31; VACV mCherry inh: -15%; Marburg entry inh: inconclusive; CHX counter: 18*

Results for Cn1c(SCC(=O)c2ccccc2)nnc1-c1ccc(O)cc1 ?
Lassa entry inh: 12%; Shiga inhibitor: 68*; Marburg entry inh: 11%; CHX counter: 35*

Results for C/C(=N/NC(=O)C1CCCC1)c1ccc(NC(=O)C(F)(F)F)cc1 ?
Shiga inhibitor: 32; CHX counter: 19*

What do the screens show for `COc1ccc(N2CC(NC(=O)c3ccc4c(c3)OCO4)CC2=O)cc1` (centres undefined)?
VACV Venus inh: -9%[7.34 µM]; Lassa entry inh: 1%[46.1 µM]; VACV mCherry inh: -9%[7.34 µM]

Results for O=C(NC1CCCCC1)c1ccc(S(=O)(=O)NCc2ccco2)cc1 ?
Lassa entry inh: -17%; Shiga inhibitor: 31; Marburg entry inh: 3%; CHX counter: -2
